The record followed here is PubChem BioAssay AID602156 (GNF / Scripps Winzeler lab, 2011).

Hit rate of the full screen: of about 5,700 compounds, about 280 (4.9%) were called active. How the calls were made is not given here. Only a sample is shown.

A short description of this test: exo-erythrocytic parasite development inhibition – imaging, Malaria Box, P. yoelii, HepG2-A16-CD81EGFP, dose response (AID 602156). Particulars: P. yoelii liver stage in HepG2-A16-CD81EGFP.
On to `CC(C)CC(NC(=O)C(=Cc1ccco1)NC(=O)c1ccccc1)C(=O)OCc1ccccc1` (stereo not given), for which the call was inactive. In the case of `O=C(Nc1ccc2c(c1)OCO2)c1cc2cc(C3(O)CCN(CCCc4ccccc4)CC3)ccc2o1`, the compound was classed as inactive.

In the case of `CC(C)(C)C1=NN(CC(=O)Nc2ccc3c(c2)OCO3)C(=O)c2cc3ccccc3n2C1`, the result was inactive. The same measure for `CC(C)CN1CCC(O)(c2ccc3oc(C(=O)Nc4ccc5c(c4)OCO5)cc3c2)CC1`: “inactive”; for `O=C(CSc1nc2ccccc2[nH]1)Nc1ccc2c(c1)OCO2`: “inactive”. Take `Clc1cccc(CSc2nc(Nc3ccc4c(c3)OCO4)c3ccccc3n2)c1`: the compound was classed as inactive.

Take `c1ccc2c(NC3CCCC3)nc(Nc3ccc4c(c3)OCO4)nc2c1`: the result was inactive.

For the compound `CCCc1ccc(OCCNC(=O)CCNC(=O)Nc2cccc(Cl)c2)cc1`, the call was inactive. The same measure for `CC(C)CNC(=O)c1ccc(OC2CCN(CC3CCCCC3)CC2)c(Cl)c1`: “inactive”; for `CC(C)CN(CC(=O)Nc1cc(C(C)(C)C)nn1-c1ccccc1)C(=O)c1cc(Cl)cc(Cl)c1`: “inactive”; for `O=C(Nc1ccc(-n2cnnn2)cc1)C1CCN(Cc2ccc(OC(F)F)cc2)CC1`: “inactive”. The same measure for `CCC(C)OC(=O)C1=C(C)NC2=C(C(=O)CC(c3ccc(Cl)cc3)C2)C1c1ccccc1F` (stereo not given): “inactive”; for `N#Cc1cc(Oc2ccc(-c3cnc4ccccc4n3)cc2)nc2ccccc12`: “inactive”; for `COc1ccc(C2C(C(=O)Nc3cccc(OC)c3)c3ccccc3C(=O)N2C2CCCCC2)cc1` (stereo not given): “inactive”. Take `CC[n+]1c(C=CC=C2N(C)c3ccccc3C2(C)C)n(-c2ccccc2)c2ccccc21`: the call was inactive. With `COc1ccc(NC(=O)NCc2cccn2Cc2ccc(F)cc2)cc1OC`, the compound was called inactive.

As for `Cn1nc(C(=O)N2CCCCCC2)c2c1CCC(NCC(C)(C)N1CCOCC1)C2` (stereo not given), the call was inactive. The same measure for `C=C(Cl)CSc1nnc(CCNC(=O)c2ccc(C)cc2)n1-c1ccc(F)cc1`: “inactive”; for `CCc1nc2ccc(NC(=O)c3ccncc3)cc2c(=O)n1Cc1cccc(OC)c1`: “inactive”; for `CCCc1nc2ccc(NC(=O)NCC)cc2c(=O)n1Cc1ccc(-c2ccccc2)cc1`: “inactive”. With `COc1cc(OC)cc(C(=O)N(CCCC(C)Nc2cc(OC)cc3cccnc23)Cc2ccc(Cl)cc2)c1` (stereo not given) the entry was “inactive”; with `COc1cc(C(=O)C=CNc2ccc(N(C)C)cc2)cc(OC)c1OC`, “inactive”. With `CCC(Cc1cnc2nc(N)nc(N)c2n1)c1ccc(C(=O)N[C@@H](CCC(=O)O)C(=O)O)cc1` (stereo not given in full) the entry was “inactive”. For `CCCCCCc1cc2cc(-c3nc4ccccc4[nH]3)c(=Nc3ccccc3C)oc2cc1O`, the result was inactive.

Regarding `CC(C)(C)c1nn(-c2ccc(Cl)cc2)c2[nH]c(=O)c(CNCc3ccccc3)cc12`, the compound was called inactive. `c1ccc2c(NCCNc3c4ccccc4nc4ccccc34)c3ccccc3nc2c1`: the result was inactive.

Regarding `COc1ccccc1N1CCN(Cc2cc(C(C)C)c(C)cc2O)CC1`, the result was inactive. As to `N#CN=C(N)c1sc(Nc2ccccc2)nc1N`, the outcome was inactive. For the compound `CC1[C@H]2NC[C@H](C)C[C@]2(O)O[C@@H]2C[C@H]3[C@@H]4CC[C@H]5C[C@@H](N)CC[C@]5(C)C4CC[C@]3(C)[C@@H]12` (stereo not given in full), the outcome was inactive. As to `O=C(Nc1ccc(Cl)c(Cl)c1)Nc1ccc(Cl)c(Cl)c1`, the outcome was inactive. With `N=c1c2c(n(Cc3ccc(Cl)c(Cl)c3)c3c1CCC3)CCCC2` the entry was “inactive”; with `COc1ccc(C2CC(=O)C3=C(C2)NC(C)=C(C(=O)OC2CCCC2)C3c2ccccc2)cc1` (stereo not given), “inactive”; with `COCCSc1nc2sc3c(c2c(=O)n1-c1ccc(OC)cc1)CCN(C)C3`, “inactive”. Take `Cc1ccc2nc3c(c(Nc4ccc(N(C)C)cc4)c2c1)CCC3`: the compound was called inactive. On to `Cc1ccc(-c2nc3cc(NC(=O)c4ccc([N+](=O)[O-])o4)ccc3o2)cc1Br`, for which the call was inactive. `Nc1cc(C(=O)Nc2cccc(C3=NCCN3)c2)ccc1C(=O)Nc1cccc(C2=NCCN2)c1`: the outcome was inactive. With `CCCCCC1CCCc2c1[nH]c1cc(Cl)ccc1c2=O` (stereo not given) the entry was “inactive”; with `O=C(NCc1ccccc1)c1cnc(NCCCN2CCCC2)nc1NCCc1ccccc1`, “inactive”; with `CC(C)c1ccc(C=CC(=O)NCc2ccco2)cc1`, “inactive”.

For `CCc1c(C)nc(SCC(=O)NNC(C)=O)[nH]c1=O`, the call was inactive. The same measure for `FC(F)(F)c1cccc(-c2nc3c(s2)CN(C2CCCC2)CC3)c1`: “inactive”; for `Cc1c(/C=C2\SC(=Nc3ccccc3F)N(C3CCCCC3)C2=O)c2ccccc2n1CC(N)=O`: “inactive”; for `Clc1ccc(-c2nc3ncc(Cl)cc3[nH]2)cc1`: “inactive”. The same measure for `COc1cccc(-c2ccc(O)c(CN3CCC(C)CC3)c2)n1`: “inactive”; for `Clc1ccc(Nc2nc(NCc3ccco3)c3ccccc3n2)cc1`: “inactive”. The same measure for `CCOC(=O)c1sc(NC(=O)CSc2nnc(CNC(=O)COc3ccc(Cl)cc3)n2C)c(C(=O)OCC)c1C`: “inactive”; for `COc1ccc(N=C(C)C2=C(O)c3ccccc3C2=O)c(OC)c1`: “inactive”. As for `CN(C)c1ccc(/C=C/C=C/c2cc[n+](C)cc2)cc1`, the compound was called inactive.

As to `CCCCCCCCCCOC(=O)Cn1c(C)[n+](C)c2ccccc21`, the result was inactive.

As to `COCCn1nnnc1C(c1cc2cc3c(cc2[nH]c1=O)OCCO3)N1CCC(O)CC1` (stereo not given), the outcome was inactive. With `COc1cc2nc(NCc3ccccn3)n3nc(-c4ccccc4)nc3c2cc1OC` the entry was “inactive”; with `CCN1C(=S)NC2c3cc(C)ccc3OC13CCCC23` (stereo not given), “inactive”; with `Cc1ccc(NC(=O)CCCCC(=O)Nc2ccc(C)c(Br)c2)cc1Br`, “inactive”.

With `C#CC(C)(C)NC(=O)c1ccc(-c2ccc(CC)cc2)cc1`, the call was inactive.

As to `CCC(c1nc2ccccc2c(=O)n1-c1cccc(C)c1)N(Cc1ccccc1)C(=O)Nc1c(C(C)C)cccc1C(C)C` (stereo not given), the call was inactive. For `CCC(c1nc2ccccc2c(=O)n1-c1cccc(C)c1)N(CCc1ccccc1)C(=O)Nc1c(C(C)C)cccc1C(C)C` (stereo not given), the outcome was inactive. On to `CCCNC(=O)c1ccc(OC2CCN(CC(c3ccccc3)c3ccccc3)CC2)c(OC)c1`, for which the outcome was inactive. For `COCCNC(=O)c1ccc(OC2CCN(CC(c3ccccc3)c3ccccc3)CC2)c(OC)c1`, the result was inactive. For `COc1ccc(SC2CCN(C3CCOCC3)CC2)cc1`, the result was inactive.

As for `CCCCC(CC)C(=O)N(C)CCCNc1ccnc2cc(Cl)ccc12` (stereo not given), the compound was classed as inactive. In the case of `O=C(NCC1CCCO1)c1cnc(NCCCn2ccnc2)nc1NCCc1ccccc1` (stereo not given), the compound was called inactive. The same measure for `Cc1cc(C)nc(N=C(N)Nc2ccccc2O)n1`: “inactive”; for `Oc1ccc(-c2nc3ccccc3s2)cc1CN1CCCCC1`: “inactive”; for `O=C1CSC(=S)N1c1cccc(Cl)c1`: “inactive”.

Regarding `CC[C@@H]1CCC[C@H](C)CC[C@@H](O[C@@H]2O[C@@H](C)[C@@H](O)[C@@H](N)[C@H]2O)[C@H](CC)CCCNC1=O`, the call was inactive. `CN(CCCNc1nc2ccccc2c2nc(-c3cccnc3)nn12)Cc1ccccc1`: the compound was classed as inactive. The same measure for `O=C(Cc1ccccc1)NCc1ccc(Nc2c(-c3cccnc3)nc3ccccn23)cc1`: “inactive”; for `CCCCCCCSc1c(O)c2ccc(Cl)cc2[nH]c1=O`: “inactive”.

`COc1ccc(Nc2ncnc3[nH]c(-c4cccc([N+](=O)[O-])c4)cc23)cc1`: the compound was classed as inactive. As for `C1CCC(CN2CCc3nc(N4CCCCC4)sc3C2)CC1`, the result was inactive. The same measure for `CC(=O)N(C1=C(N(C)C)C(=O)c2ccccc2C1=O)c1cccc(O)c1`: “inactive”; for `Oc1ccc(Br)cc1C=NNc1nc2ccccc2[nH]1`: “inactive”; for `CCCOC(=O)C1=C(C)NC2=C(C(=O)CC(c3ccc(OC)c(OC)c3)C2)C1c1ccccc1C` (stereo not given): “inactive”. In the case of `CN(C=Cc1sc2ccc3ccccc3c2[n+]1C)c1ccccc1`, the call was inactive. Turning to `Oc1ccc(-c2cncnc2)cc1CNC1CCN(Cc2ccccc2)CC1`, the compound was called inactive. As for `CC(C)CN(CC(=O)N1CCC(Nc2nsc3ccccc23)C1)S(C)(=O)=O` (stereo not given), the result was inactive.

For the compound `COc1ccc2[nH]c(-c3ccccc3)cc(=O)c2c1`, the result was inactive. The same measure for `COc1ccc(Nc2nc(Nc3ccc(OC)cc3)c3ccccc3n2)cc1`: “inactive”. With `CC(=O)Nc1ccc(C2NC(=O)NC3=Nc4ccccc4SC(c4ccccc4)=C32)cc1` (stereo not given) the entry was “inactive”; with `Cc1cccc(CSc2nnc(C(Cc3ccccc3)NC(=O)C3CCCCC3)n2-c2ccc(Cl)cc2Cl)c1` (stereo not given), “inactive”.

On to `Cc1cc(Nc2ccc(C)c(F)c2)n2nc(C)nc2n1`, for which the compound was called inactive. With `CCN1CCN(c2nc3ccccn3c(=O)c2C=C2SC(=S)N(C(C)C)C2=O)CC1` the entry was “inactive”.

On to `CCOc1ccccc1C=NNc1nc(Nc2ccccc2)nc(Nc2ccccc2)n1`, for which the compound was classed as inactive. With `Cc1cc(C)nc(NNc2c([N+](=O)[O-])cccc2[N+](=O)[O-])n1` the entry was “inactive”; with `O=c1c(NCc2ccco2)nc2cc(Cl)ccc2n1CCNc1ncc(C(F)(F)F)cc1Cl`, “inactive”.

As to `Cn1c(=O)n(C)c2cc(NC(=O)CCl)ccc21`, the call was inactive. With `Oc1ccccc1-c1nc2ncccn2c1Nc1cccc(C(F)(F)F)c1`, the result was inactive. The same measure for `Cc1cc2cc3c(cc2c(C)n1)c1ccccc1n3C`: “inactive”; for `Cc1ccc(N=C2NC(=O)C(=Cc3ccc(N(C)C)cc3)S2)cc1`: “inactive”. With `c1ccc(CN2CCC(NCc3c[nH]c4ccccc34)CC2)cc1` the entry was “inactive”; with `Cc1ccccc1S(=O)Cc1ccc(C(=O)N2CCN(c3ccccn3)CC2)o1` (stereo not given), “inactive”; with `CCN1C(=Cc2ccc3cc(C)ccc3[n+]2C)C=Cc2cc(C)ccc21`, “inactive”. With `O=C(NCc1ccccc1)c1cnc(NCCCn2ccnc2)nc1NCCc1ccccc1` the entry was “inactive”.

Take `N#Cc1ccccc1Cn1nc(-c2cccnc2)oc1=O`: the compound was called inactive. With `Clc1ccc(-c2c[n+](Cc3ccc(Cl)c(Cl)c3)c3n2CCC3)cc1` the entry was “inactive”; with `c1ccc(Cn2c(N=Nc3c(Nc4ccccc4)ccc4ccccc34)nc3ccccc32)cc1`, “inactive”; with `COC(=O)c1c(-c2c(F)cccc2Cl)noc1/C=C/Nc1ccccc1`, “inactive”. Consider `CCCN(CCC)C(=O)Cn1ccc(=N)c2ccccc21`, for which the result was inactive. The same measure for `O=C1N(Cc2cc3ccccc3s2)CC2CN(Cc3ccoc3)CCN12` (stereo not given): “inactive”; for `O=C1N(Cc2cc3ccccc3s2)CC2CN(Cc3ccccc3)CCN12` (stereo not given): “inactive”.
